Records with an inconclusive call do not appear. A number with no mark means an inactive call. Active and inactive are the calls of the source. The call rests on the fitted dose curve; in most records, active means well fitted activation curve with a large enough effect; inconclusive means small, poorly fitted or top-dose-only effect, or another doubt; inactive means no such curve, though single readings can be large or run the other way.
Potency means the concentration at half of the fitted maximal effect.

This test is described as follows: Cell Proliferation Assay against the TMD8 Cell Line (Caspase readout at 8 hrs) (AID 651713). To be noted: TMD8 lymphoma cells, caspase activation luminescence; series mostly up to 46.1 µM; caspase activation: at the top concentration. An excerpt:
One class of targeted therapeutics showing early clinical success in killing of ABC DLBCL lines are small molecule inhibitors of the Bruton tyrosine kinase (BTK) 11. Thus, we chose to investigate what additional compounds, if any, would synergize with the BTK inhibitor Ibrutinib (PCI-32765).
Prior to any combination assays, using an NCATS developed oncology compound library called the Mechanism of Interrogation Plate (MIPE), two well studied ABC DLBCL lines (TMD8 and HBL1) were screened using a cell viability assay (CellTiterGlo) and a 12-point titration series for each single agent. These initial experiments offered insight into the concentration range that offered the best coverage of activity and non-activity to assure relevant data is generated. In addition to the viability signature associated with this library, we examined the apoptotic response of each agent versus the TMD8 line as judged by caspase 3/7 activation. Activity was assayed at both 8 and 16 hour time-points to gain an appreciation of which agents induced an apoptotic response in a reasonable timeframe from a therapeutic exposure perspective. MIPE was also assayed for single agent viability in a human mesenchymal stem cell (hMSC) line as a surrogate of each library members potential therapeutic index.
The combination plates were then generated by choosing 20 of the best compounds from this single agent screen and plated in the presence of the BTK inhibitor. The first analysis was carried out using 6x6 dose response blocks for each of the 20 compounds. […] In addition to the cell viability assay, the parallel caspase 3/7 activation and viability in hMSC assays were carried out in the 10x10 format.
A total of 500 log growing TMD8 cells are seeded per well in 5 uL of a RPMI with glutamine (or Glutamax), without phenol red plus 5% FBS and 1X Pen/Strep into 1536 -solid white high base tissue culture treated Greiner One Bio Plates (789173-F) using a multidrop combi dispenser and a small sterile cassette. Compounds and controls totaling 23nL per well (negative control DMSO and positive control 9.2 uM Bortezomib-final) are immediately added to the plates using a 1536 head pin tool from Kalypsys. The plates are then covered with stainless steel gasket lids from Kalypsys and incubated for either 8 hours at 37C under 95% relative humidity with 5% CO2. After the desired incubation time, the plates are removed and allowed to reach room temperature before 3 uL of the Caspase Glo reagent (Promega) is added using an Aurora Flying Reagent Dispenser Bioraptor. The plates are then spun at 1000 rpms to remove bubbles and incubated for 15 minutes at room temperature before read on a ViewLux using a luminescent filter with a 10 second exposure. The relative luciferase units are used to calculated percent activity using DMSO as 0% and Bortezomib as 100%.
As for `CCCCCCCCCCCCCC(=O)N[C@H](CO)[C@H](O)c1ccc([N+](=O)[O-])cc1`, the “caspase activation” value is 19.6%. Still for that read-out and setting: then `CC(C)n1c(C=C[C@H](O)C[C@H](O)CC(=O)O)c(-c2ccc(F)cc2)c2ccccc21`, with -1.7%.

As for `CC(O)=C(C#N)C(=O)Nc1ccc(C(F)(F)F)cc1`, the “caspase activation” value is -82.4%. On to `COc1c(C)cnc(Cn2cnc3c(Cl)nc(N)nc32)c1C`, for which the “caspase activation” value was 20.4%. Still for that read-out and setting: the value for `COc1cc2c(cc1OC)CC(=O)N(CCCN(C)C[C@H]1Cc3cc(OC)c(OC)cc31)CC2` was -3.37%; that for `COc1nc(C)cnc1NS(=O)(=O)c1cccnc1-c1ccc(-c2nnco2)cc1` was -29.4%; that for `OCCn1cc(-c2ccc3c(c2)CCC3=NO)c(-c2ccncc2)n1` was 4.17%. In the case of `NC(=O)c1ccc(N(C(N)=O)c2c(F)cccc2F)nc1-c1ccc(F)cc1F`, the “caspase activation” value is -5.16%.

`O=C(O)c1ccc(O)c2ncc(N3CCOCC3)cc12`: the “caspase activation” value is -2.94%. On the same count and under the same terms, then `CCC=CC[C@H]1C(=O)CC[C@@H]1CC(=O)OC`, with -3.32%. Regarding `CNC(=O)c1cc(Oc2ccc(NC(=O)Nc3ccc(Cl)c(C(F)(F)F)c3)c(F)c2)ccn1`, the “caspase activation” value was 24.1%. Consider `Cc1ccc(NC(=O)c2ccc(CN3CCN(C)CC3)cc2)cc1Nc1nc(-c2cccnc2)cs1`, for which the Potency was 23.5 µM (active). `CC(C)C[C@@H](C(=O)N[C@H](C(=O)OC1CCCC1)c1ccccc1)[C@H](O)C(=O)NO`: the “caspase activation” value is -34.2%. On the same count and under the same terms, the value for `Cn1cc(-c2ccc3nnc(Sc4ccc5ncccc5c4)n3n2)cn1` was -11%. Same read-out and setting: then `CN1C(=O)C(Cc2c[nH]c3ccccc23)NC1=S` (stereo not given), with 3.58%. As to `CN(C)CCN(C)C(=O)c1ccc(NC(=O)Nc2ccc(-c3nc(N4CCOCC4)c4ccn(CC(F)(F)F)c4n3)cc2)cc1`, the Potency was 29.6 µM (active). Regarding `Cc1cc2c(cc1C1(c3ccc(C(=O)O)cn3)CC1)C(C)(C)CCC2(C)C`, the “caspase activation” value is 7.79%. The same measure, in the same setting: then `Cc1cccc(Nc2nc(N[C@@H]3CCCC[C@H]3N)ncc2C(N)=O)c1`, with 24.6%; and `CCCCOCCOc1nc(-c2ccc(C(=O)O)c(F)c2)sc1C`, with -1.38%. Turning to `Cc1nn(Cc2ccccc2Cl)c(C)c1CN(C)CC(O)COc1ccc(Cl)cc1` (stereo not given), the “caspase activation” value is 16.6%. Same read-out and setting: the value for `O=C(Nc1cccc(Cl)c1)Nc1ncc(CCNc2ncnc3ccsc23)s1` was -1.04%. The same measure, in the same setting: the value for `CCC(=O)N1CCN(c2ccc(-n3c(=O)ccc4cnc5ccc(-c6cnc7ccccc7c6)cc5c43)cc2C(F)(F)F)CC1` was 28.7%; that for `O=C1C(CCC(O)c2ccc(F)cc2)C(c2ccc(O)cc2)N1c1ccc(F)cc1` (stereo not given) was -11.6%; that for `COC(=O)Nc1ccc(-c2nc(N3CCOCC3)c3cnn(C4CCN(C(=O)OC)CC4)c3n2)cc1` was 21.2%.

In the case of `CCCCn1c(=O)n(Cc2ccccc2F)c(=O)c2[nH]c(Cc3ccc(NC(C)=O)cc3)nc21`, the “caspase activation” value was -27.9%.

For the origin of these results see PubChem BioAssay (NCATS).
